Source: PubChem (National Center for Advancing Translational Sciences (NCATS))
HCMV antiviral: inhibitors of human cytomegalovirus. activity change, negative = inhibition, % at 57.5 µM. AID 1259415. 410,000 compounds, 4.5% hits. HFF cells, HCMV-luciferase reporter, 72 h; stronger effect = lower value; in the data active means activity change below about -60%; inconclusive means no clear call, values can overlap the other calls; inactive means above about -39%
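Two-dose cell screen: HFF monolayers treated with compounds and infected with luciferase-expressing HCMV at 1 PFU/cell, 72 h at 37C, then lysed for luciferase measurement.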
Pf growth 48h: P. falciparum growth inhibition at 48 hours (one generation); P. falciparum luciferase growth in erythrocytes, 48 h; Potency, µM (top dose mostly 28.7 µM), usual class: inhibitors; 310,000 compounds, 5.9% hits; AID 504832
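Parasite viability was followed by luminescence of a genomically integrated firefly luciferase. Cultures held 0.1% parasitemia at 2% hematocrit (final), incubated under 5% CO2 at 37 C.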
Pf growth 96h: P. falciparum growth inhibition at 96 hour, primary screen for plastid delayed-death inhibitors | P. falciparum luciferase reporter growth, 96 h | 320,000 compounds, 6.9% hits | Potency, µM (top dose mostly 28.7 µM), most hits filed as inhibitors
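96 h incubation, 37 C, 5% CO2, of luciferase-reporter P. falciparum-infected RBCs (2% hematocrit, 0.05% parasitemia final) with test compounds; endpoint luminescence.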
Cycloheximide cs: counter-screen hit for Shiga toxin inhibitors, cycloheximide; cell reporter, cycloheximide protein synthesis inhibition counterscreen; max response, %; 300,000 compounds, 12% hits; AID 2314; in the data active means max response mostly above about 13%, no sharp cut-off; inactive means mostly below about 14%; further: read at 38.3 µM for the half of the compounds with a filed dose
Shiga inhibitor: Shiga toxin inhibition. Vero cells, Shiga toxin protein synthesis inhibition reporter. inhibition, % at 38.7 µM. 290,000 compounds, 9.2% hits. AID 2315; in the data active means inhibition mostly above about 28%, no sharp cut-off; inactive means mostly below about 43%
Each line names hits and unclear results; the compound was inactive in the other large screens. Only some compounds are listed: those with a hit (about 20% of all), similar ones and a draw of the others. Unless noted, the call rests on the fitted dose curve; in most records, active means well fitted inhibition curve with a large enough effect; inconclusive means small, poorly fitted or top-dose-only effect, or another doubt; inactive means no such curve, though single readings can be large or run the other way.

Cc1ccccc1OCC(=O)NC1CCCCCCC1	HCMV antiviral inconclusive, Shiga inhibitor 59
CCCNC(=O)C(C)n1nc(C)c2c(C)n(-c3ccccc3)nc2c1=O (centres undefined)	none (no result: Pf growth 48h, Pf growth 96h, Cycloheximide cs, Shiga inhibitor)
C/C(=N\NC(N)=S)C1(C)CCCCC1	HCMV antiviral -61.1, Pf growth 48h inconclusive, Pf growth 96h inconclusive
O=C(CSc1ccccc1)N1CCN(c2ccc(F)cc2)CC1	none (no result: Pf growth 48h, Pf growth 96h, Cycloheximide cs, Shiga inhibitor)
CCCc1cc(=O)oc2c3c(cc(OCC(=O)NCC4CCC(C(=O)O)CC4)c12)OC(C)(C)CC3 (centres undefined)	Pf growth 48h inconclusive, Pf growth 96h 1.3µM
COc1ccc(-c2ccc(NS(=O)(=O)c3cc(C)c(C)cc3C)cc2)nn1	HCMV antiviral -76.9 (no result: Pf growth 48h, Pf growth 96h, Cycloheximide cs, Shiga inhibitor)
Cc1ccc(C)c(N2CCN(C(=O)c3ccc(N4CCCC4=O)cc3)CC2)c1	Pf growth 96h inconclusive (no result: HCMV antiviral)
O=C(OCc1cc(=O)n2nc(-c3cccs3)sc2n1)c1cccc(F)c1	none (no result: Pf growth 48h, Pf growth 96h, Cycloheximide cs, Shiga inhibitor)
Cc1ccc(-n2ncc3c2CC(C)(C)CC3NC(=O)CCN2CCCO2)cc1 (centres undefined)	Pf growth 48h inconclusive
CC(=O)c1ccc(S(=O)(=O)N2CCN(S(=O)(=O)c3ccccc3C(F)(F)F)CC2)cc1	Pf growth 96h inconclusive
CC(=O)c1ccc(N2CCN(S(=O)(=O)c3ccc4c5c3CC(=O)N5CC(C)S4)CC2)cc1 (centres undefined)	Pf growth 48h 3.3µM, Pf growth 96h inconclusive (no result: HCMV antiviral)
COc1ccc(S(=O)(=O)N2CCN(C(=O)c3ccco3)CC2)cc1C(C)(C)C	Pf growth 48h inconclusive (no result: Shiga inhibitor)
CCN(CC)CCCn1c2c(c(SCC(=O)Nc3ccc4c(c3)OCO4)nc1=O)CCC2	Pf growth 48h inconclusive, Pf growth 96h inconclusive (no result: Cycloheximide cs, Shiga inhibitor)
CCN(C(=O)CN1C(=O)S/C(=C\c2ccc(Cl)cc2)C1=O)C1CCS(=O)(=O)C1 (centres undefined)	HCMV antiviral inconclusive
COc1ccc(/C=C2\SC(=O)N(CCNC(=O)Cc3coc4cc(C)ccc34)C2=O)cc1OC	HCMV antiviral -99, Pf growth 48h inconclusive, Pf growth 96h 7.4µM
COc1ccccc1OCC(=O)Nc1ccccn1	Cycloheximide cs 26.7
CCC(=O)Nc1nc2ccc(NC(C)=O)cc2s1	Cycloheximide cs 33
CCCCCCN(C(=O)CCCCCN1C(=O)NC(c2ccc(-c3ccccc3)cc2)C(C(=O)OCc2ccccc2)=C1C)C(C(=O)NCCCC)c1ccc(OCC(=O)OC)c(C(=O)OC)c1 (centres undefined)	Pf growth 48h 2.3µM, Pf growth 96h 2.6µM
Cc1ccc(CC2(C)C(=O)Nc3c(Cl)cccc32)cc1 (centres undefined)	none (no result: Pf growth 48h, Pf growth 96h, Cycloheximide cs, Shiga inhibitor)
O=C(O)CC(C(=O)O)n1nc(-c2ccccc2)cc1-c1ccccc1 (centres undefined)	Cycloheximide cs 39
O=C(N/N=C/C=C\c1ccco1)c1ccccn1	Cycloheximide cs 24.0
CCN1C(=O)N(C)[C@@H](c2ccccc2)C(C(C)=O)=C1C	none (no result: Pf growth 48h, Pf growth 96h, Cycloheximide cs, Shiga inhibitor)
COc1ccc(OCCn2c(NC(=O)c3ccc(OC)cc3)nc3ccccc32)cc1	none (no result: Pf growth 48h, Pf growth 96h, Cycloheximide cs, Shiga inhibitor)
O=C(NNS(=O)(=O)c1ccc([N+](=O)[O-])cc1)c1cnn(-c2ccccc2)c1-n1cccc1	none
Cn1c(SCC(=O)N2CC(=O)Nc3ccccc32)nc2ccccc2c1=O	Pf growth 48h inconclusive, Pf growth 96h inconclusive (no result: Cycloheximide cs, Shiga inhibitor)
CCOC(=O)c1ccc(NC(=O)Nc2nncs2)cc1	HCMV antiviral -75 (no result: Pf growth 48h, Pf growth 96h, Cycloheximide cs, Shiga inhibitor)
CSc1ncc(C(=O)NCc2ccc(C)cc2)c(C)n1	none (no result: Pf growth 48h, Pf growth 96h, Cycloheximide cs, Shiga inhibitor)
COc1ccc(C(=O)Nc2ccccc2C(=O)NC2CC2)c(OC)c1OC	none (no result: Pf growth 48h, Pf growth 96h, Cycloheximide cs, Shiga inhibitor)
CC(=O)N1c2ccccc2C2(O)N=C(C)SC12 (centres undefined)	Cycloheximide cs 12 (no result: HCMV antiviral)
CC(=O)N1CCCc2cc(S(=O)(=O)NCc3ccc(N(C)C)cc3)ccc21	none (no result: Pf growth 48h, Pf growth 96h, Cycloheximide cs, Shiga inhibitor)
C=C1SC(=Nc2c(C)cccc2Cl)N(C(=O)c2sc3ccccc3c2Cl)C12CCCCC2	HCMV antiviral inconclusive, Pf growth 48h inconclusive, Pf growth 96h 1.9µM
CCOc1ccc(NC(=O)C2CCN(c3nnc(-n4c(C)ccc4C)s3)CC2)cc1	none (no result: Pf growth 48h, Pf growth 96h, Cycloheximide cs, Shiga inhibitor)
Cc1ccc2nc(NC(=O)CSc3ncc(C(=O)Nc4ccc(F)cc4)c(=O)n3C)sc2c1	none (no result: Pf growth 48h, Pf growth 96h, Cycloheximide cs, Shiga inhibitor)
COc1ccc2c(CNC3CCC(C)CC3)c(C(=O)O)n(Cc3ccccc3)c2c1 (centres undefined)	none (no result: Pf growth 48h, Pf growth 96h, Cycloheximide cs, Shiga inhibitor)
